Among the data in PubChem BioAssay AID463173 (ICCB-Longwood Screening Facility, Harvard Medical School, 2010) are survival values, retold here.

The campaign covered roughly 52,000 compounds. About 4,300 (8.3%) were called active. The sample as a whole holds a higher share of actives than the screen did. A number with no mark means an inactive call. Cut-off read from the data, not from the text of the source: active = survival mostly below about 52% (no sharp cut-off); inactive = mostly above about 56%.

This experiment deals with DeltatarO mutant. As to the kind of experiment: S. aureus survival, RN4220 and DeltatarO strains – OD600, teichoic acid synthesis inhibitors, primary screen (AID 463173). To be noted: S. aureus RN4220 wild type/DeltatarO growth, OD600, 18 h, stronger effect = lower value, screened at 18.75 µg/mL (by protocol).
Regarding `CSc1ccc(CCNC(=O)c2cc3cc4cc(C)ccc4nc3s2)cc1`, the survival is 144%. Next, `CCOC(=O)c1cnc2ccccc2c1NCC(C)O` (configuration not stated): 89%; `COCCCNC(=O)CCC(=O)NNc1nc2ccccc2c2nc(-c3ccccc3)nn12`: 100%.

With `CCc1ccccc1NC(=O)Cn1c(=O)c2cccn2c2ccc(F)cc21`, the survival is 83%. Consider `CC(C)c1noc(-c2ccccc2OCC(=O)Nc2ccccc2[N+](=O)[O-])n1`, for which the survival is 44% (active).

On to `Cc1ccccc1-c1nnc(CN2CCN(c3cc(Cl)ccc3C)CC2)o1`, for which the survival is 74%. Next, `COc1cccc(NS(=O)(=O)c2ccc3[nH]cc(C(=O)NC4CCCCC4)c(=O)c3c2)c1`: 35% (active); `Cc1cccc(S(=O)Cc2ccc(C(=O)NC3CCCCCC3)o2)c1` (configuration not stated): 81%.

As for `CCCCN(CC)C(=O)c1ccc2c(c1)NC(=O)c1ccccc1S2`, the survival was 104%.

Regarding `Cc1ccc(Nc2c(C(C)C)c(C)c(C#N)c3nc4ccccc4n23)cc1`, the survival is 62%. Consider `Cc1ccc(-n2ncc(C(=O)N3CCN(c4ncccn4)CC3)c2C2CCN(C(=O)OC(C)(C)C)CC2)cc1`, for which the survival is 80%. Next, `CCC(=O)N1CCc2cc(Br)cc(S(=O)(=O)CCC(=O)NCc3ccc(Cl)cc3)c21`: 78%; `CCOC(=O)c1ccccc1NC(=O)Cn1c(=O)n(-c2cccc(C)c2)c(=O)c2c1c1cc(C)ccc1n2C`: 68%. Take `CCOc1ccccc1NC(=O)Cn1c(=O)n(C(C)C)c(=O)c2oc3ccccc3c21`: the survival was 109%. With `CCOC(=O)c1c(NC(=O)COc2cc(C)ccc2C(C)C)sc(C)c1C` the figure was 63%; with `CCC(=O)N1CCc2cc(CNS(=O)(=O)c3ccc(Br)s3)ccc21`, 47% (active); with `CCc1ccc2ncc(C(=O)c3ccc(C)c(C)c3)c(N3CCC(C(N)=O)CC3)c2c1`, 86%. Turning to `COc1ccc(C2NC(=O)NC(C)=C2C(=O)Nc2ccccc2)cc1OC` (configuration not stated), the survival is 116%. With `CCCCCc1ccc(-c2ccc(Br)cc2)nc1` the figure was -4% (active); with `CS(=O)(=O)N1CCc2cc(C(=O)Nc3cccc(F)c3)ccc21`, 68%; with `CC(=O)N/C(N)=N\c1nc(C)c2ccc(C)cc2n1`, 73%. Next, `Cc1ccc(NC(=O)c2ccco2)cc1NC(=O)CSc1ncnc2sc3c(c12)CCC3`: 54%; `CCCc1cc(C(=O)Nc2c(C)nn(Cc3ccc(Cl)c(Cl)c3)c2C)no1`: 56%. With `Cc1ccn2cc(-c3ccc(C)c(NS(=O)(=O)c4ccc(Cl)cc4)c3)nc2c1` the figure was 43% (active); with `Cc1cccc(NC(=O)c2cc3c(=O)n(Cc4ccco4)ccc3nc2C)c1`, 87%. Take `CCC(Sc1nnc(-c2ccc(F)cc2)c(-c2ccc(F)cc2)n1)C(=O)NC1CCCC1` (configuration not stated): the survival was 75%. Next, `O=C(c1ccc(-n2cnnn2)cc1)N(C1CCCCC1)C1CCCCC1`: 93%. For the compound `O=C(c1ccco1)N(Cc1cccs1)c1ccc(F)cc1`, the survival is 111%. Next, `COc1ccc(CCNC(=O)c2ccc3nc(Cc4ccccc4)oc3c2)cc1OC`: 99%; `COc1ccc(N2CCN(C(=O)c3ccc4c(c3)N(Cc3cccc(Cl)c3)C(=O)c3ccccc3S4(=O)=O)CC2)cc1`: 83%. Take `CCOc1ccc(CN2C(=O)c3ccccc3Sc3ccc(C(=O)NCCc4ccccc4)cc32)cc1`: the survival is 58%. Next, `COc1cc(C(=O)N2CCN(CCc3ccncc3)CC2)cc(OC)c1OC`: 89%; `COc1ccccc1-c1cc(C(F)(F)F)nc(S(=O)(=O)CCCC(=O)Nc2ccccc2F)n1`: 70%.

For `N#CC(C#N)=C(C#N)c1cc2c([nH]1)CCCC2`, the survival is 81%. `O=[N+]([O-])c1cc(-c2nc(-c3ccccn3)no2)ccc1NCc1ccccc1`: the survival was 39% (active).

`CCCCN(Cc1ccco1)C(=O)c1cc2c(s1)-c1c(C)cccc1OC2`: the survival is -2% (active). Next, `Cc1c(Cl)cccc1NC(=O)c1ccc2c(c1)nnn2C1CCCC1`: 108%; `CCCCc1nc2ccccc2n2c(-c3ccc(OC)cc3)c3c(=O)n(C)c(=O)n(C)c3c12`: 49%.

`CCn1c(C(=O)NCc2ccccc2Cl)cc2sc(Cl)cc21`: the survival is 63%. Next, `Cc1ccc(Nc2cc(C)c(C#N)c3nc4ccccc4n23)cc1Cl`: 83%; `CCOC(=O)Cc1ccc(NC(=O)N2CCC(CN3CCC(C)CC3)CC2)cc1`: 81%. Next, `Cc1cccc(NC(=O)C2CCCN(S(=O)(=O)c3cccc4nonc34)C2)c1` (configuration not stated): 92%; `CC(C)Oc1ccc(CN2CCc3nc(Nc4ccc5c(c4)OCCO5)ncc3C2)cc1`: 77%. Next, `CC1CCN(S(=O)(=O)c2ccc3c(c2)N(CC(=O)NCCCN2CCCC(C)C2)C(=O)CS3)CC1` (configuration not stated): 75%; `COc1cccc(C(c2sc3nc(-c4ccco4)nn3c2O)N2CCC(C)CC2)c1` (configuration not stated): 78%.

As to `COC(=O)C(C#N)C(c1cccnc1)c1c(C)[nH][nH]c1=O` (configuration not stated), the survival is 90%. Regarding `CCC(Sc1nnc2c3ccccc3n(CC)c2n1)C(=O)Nc1ccc(NC(C)=O)cc1` (configuration not stated), the survival is 104%.

With `CCN(CC)c1ccc(NC(=O)c2cc(CN3CCCC3)on2)c(C)c1`, the survival was 102%. In the case of `Cc1ccc(Cl)cc1N1CCN(S(=O)(=O)c2ccc3[nH]c4c(c3c2)CCCC4)CC1`, the survival was 72%. Consider `Cc1ccc(C(=O)CCC(=O)Nc2ccc(C)cc2C)cc1`, for which the survival is 115%. As for `COc1ccc(S(=O)(=O)N/N=C(/C2CCCCC2)C(F)(F)F)cc1`, the survival was 35% (active). With `Cc1csc2nc(COc3cccc(NC(=O)c4ccccc4F)c3)cc(=O)n12` the figure was 123%; with `CCOc1ccccc1CNC(=O)C1CCN(C2=NS(=O)(=O)C(c3ccc(C)c(C)c3)=C2C)CC1`, 84%; with `CC(C)CCN1C(=O)c2ccccc2CC1(C)C(=O)NC1CCC(C)CC1` (configuration not stated), 100%. Next, `CCN1CCC(N(Cc2cccc(OC)c2)C(=O)Nc2cccc(C)c2C)CC1`: 20% (active). `Cc1ccc(CN(CC(=O)NC2CCCC2)C(=O)CSc2nnc(COc3ccccc3)o2)cc1`: the survival is 80%. Next, `CCCSc1ncc(Cl)c(C(=O)Nc2sc(C(C)=O)c(C)c2C(=O)OCC)n1`: 51%; `O=C(Nc1cccnc1)c1cc(-c2ccc(Cl)cc2)on1`: 61%. With `O=C(NC1CCCCC1)c1ccc2c(c1)N(Cc1cccc(Cl)c1)C(=O)c1ccccc1S2=O` (configuration not stated) the figure was 101%; with `COC(=O)c1ccc(NS(=O)(=O)c2c(C)nc3sccn3c2=O)cc1`, 72% (active). Next, `O=c1cc(O)c2ccccc2[nH]1`: 75%. As to `O=C(Nc1sc2c(c1C(=O)NCc1ccco1)CCCC2)c1cc(=O)c2cc(Cl)ccc2o1`, the survival was 38% (active).

With `Clc1cccc(-n2ncc3c(NCCC4=CCCCC4)ncnc32)c1`, the survival is 37% (active). With `Cc1cc2oc(C(=O)Nc3cccc(-c4nc5ccccc5o4)c3)c(C)c2cc1C` the figure was 74%; with `O=C(c1ccc(F)cc1F)N1CCC(c2noc(-c3ccc(S(=O)(=O)N4CCCC4)cc3)n2)CC1`, 97%; with `OC1COCc2nc3ccccc3n2C1` (configuration not stated), 57% (active). Next, `CCc1cnc2c(c1SCc1cc(OC)cc(OC)c1)c(=O)n(C)c(=O)n2C`: 75%; `CCn1c(=O)c2sccc2n2c(CCCC(=O)N3CCN(c4ccccc4OC)CC3)nnc12`: 91%; `COc1ccc(CCNC(=O)C2COc3ccccc3C2)cc1OC` (configuration not stated): 75%. As for `CN(C)c1ccc(NC(=O)CSc2nc(-c3ccco3)cc(C(F)(F)F)n2)cc1`, the survival is 65%. Regarding `COc1ccccc1NC(=O)c1ccccc1C(=O)O`, the survival was 82%.

In the case of `COc1ccc2[nH]c(=O)c(CN(Cc3cccs3)S(=O)(=O)c3cccc4nsnc34)cc2c1`, the survival was 113%.

Turning to `Cc1cccc(CCNC(=O)c2ccc3c(c2)nc2n3CCCCC2)c1`, the survival was 77%.

For `O=C(Nc1ccc(C(F)(F)F)cc1)N1CCC(N2CCCCC2)CC1`, the survival was 108%.

Consider `CCN(C(=O)c1cc2cc3ccc(OC)cc3nc2o1)c1cccc(C)c1`, for which the survival is 6% (active). Take `Cc1nnnn1CCC(=O)NC(C)c1ccccc1` (configuration not stated): the survival is 84%. Next, `Cc1oc2ccc(NS(=O)(=O)c3ccc(F)cc3)cc2c1C(=O)O`: 193%. Next, `CCOc1ccc(NC(=O)CSc2nnc3scc(-c4ccccc4)n23)cc1`: 17% (active); `COc1cccc(C2CC(=O)Nc3c2ccc(C)c3C)c1OC` (configuration not stated): 94%; `Cc1nc(SCC(N)=O)c2c3c(sc2n1)CCCC3`: 80%. On to `CCCCNC(=O)C(CC)Sc1nnc(-c2ccc(F)cc2)c(-c2ccc(F)cc2)n1` (configuration not stated), for which the survival is 83%. With `Cc1ccc(-n2c(=O)c3c(cnn3C)n(CC(=O)Nc3c(C)cccc3C)c2=O)cc1` the figure was 85%; with `O=C(Nc1ccc(NC(=O)c2ccccc2F)cn1)c1ccco1`, 82%. With `CCCC1=Nc2cc(C(=O)NC3CCCC3)ccc2Sc2ccc(C)cc21` the figure was 46% (active). With `Cc1oc(-c2ccc(C(=O)NCCc3ccc(Cl)cc3)cc2)nc1CSc1ccccc1` the figure was 83%; with `CC1CCc2c(sc3nc(-c4cc5ccccc5oc4=O)nc(Cl)c23)C1` (configuration not stated), 61%.

In the case of `N#C/C(=C\C1CC=CCC1)c1nc2ccccc2[nH]1` (configuration not stated), the survival was 86%.
